Test [1] is described as follows: ATG_TAL_CIS: Attagene CIS-FACTORIAL HepG2 Assay for human TAL Basal Promoter (AID 2282966; active = hit-call score of the fitted dose curve at least 0.9, where 1 is the maximum; inactive = score below 0.9;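 note: background control endpoint measuring basal TAL promoter reporter mRNA not a specific factor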). To be noted: HepG2 Attagene cis-factorial TAL promoter reporter; actives raise or lower the signal. An outline of the steps: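 Background-control endpoint: basal TAL promoter reporter transcripts in transiently transfected HepG2, measured 24 h after dosing. Read-out by RT-PCR with fluorescent primer extension and capillary electrophoresis; gain or loss of signal fitted relative to DMSO.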

Test [2] is described as follows: ATG_TGFb_CIS: Attagene CIS-FACTORIAL HepG2 Assay for human Transforming Growth Factor (TGF) (AID 2282967; active = hit-call score of the fitted dose curve at least 0.9, where 1 is the maximum; inactive = score below 0.9). The following applies: HepG2 Attagene CIS TGFb reporter, mRNA transcription; actives raise or lower the signal. An outline of the steps:
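Liver HepG2 line, cis-factorial reporter panel, 24 h dosing. Quantitation: RT-PCR products labeled with 6-FAM, cut with HpaI, resolved by capillary electrophoresis; DMSO-referenced bidirectional analysis.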

Test [3] is described as follows: ATG_VDRE_CIS: Attagene CIS-FACTORIAL HepG2 Assay for human Vitamin D Receptor Element (VDRE) (AID 2282968; active = hit-call score of the fitted dose curve at least 0.9, where 1 is the maximum; inactive = score below 0.9). The following applies: HepG2 VDRE cis-reporter transcription, actives raise or lower the signal. An outline of the steps: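 Measures endogenous factor activity through cis-element-driven reporter transcripts in transiently transfected HepG2. Cells are treated 24 h; reporter mRNA is quantified by RT-PCR and capillary electrophoresis; fitting is bidirectional.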

Test [4] deals with Nuclear receptor subfamily 1 group I member 3 (Homo sapiens) (UniProt Q14994). The experiment in a line: ATG_CAR_TRANS: Attagene TRANS-FACTORIAL HepG2 Assay for human Constitutive Androstane Receptor (CAR) (AID 2282969).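 Note: activators raise reporter mRNA above DMSO so AC50 marks induction.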 The following applies: HepG2 Attagene TRANS-FACTORIAL CAR reporter. An outline of the steps:
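Signal is reporter mRNA induction relative to DMSO, measured 24 h after dosing by RT-PCR with fluorescent primer extension and capillary electrophoresis. Human HepG2 liver cells carried transiently transfected chimeric NR-Gal4/GAL4-UAS reporter constructs.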

The target of test [5] is Steroid hormone receptor ERR1 (Homo sapiens) (UniProt P11474). As to the kind of experiment: ATG_ERRa_TRANS: Attagene TRANS-FACTORIAL HepG2 Assay for human Estrogen-Related Receptor alpha (ERRa) (AID 2282971). The following applies: HepG2 Attagene TRANS reporter, ERRa transactivation. An outline of the steps:
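Reporter transcripts from ERRa-Gal4 chimera activity measured in transiently transfected human HepG2 cells 24 hours after dosing, using RT-PCR with 6-FAM primer extension, HpaI digestion and capillary electrophoresis; DMSO is baseline.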

A short description of test [6]: ATG_M_19_TRANS: Attagene TRANS-FACTORIAL HepG2 Assay for M19 Transcription Factor (Internal Marker) (AID 2282974). To be noted: HepG2 Attagene TRANS-FACTORIAL M19 internal marker reporter. An outline of the steps: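 Fluorescence of 6-FAM-labelled reporter cDNA fragments, separated by capillary electrophoresis, served as the readout. These derived from HepG2 cells carrying transfected GAL4-UAS reporter units after 24 h dosing, with DMSO as negative control.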

The nature of test [7]: ATG_GAL4_TRANS: Attagene TRANS-FACTORIAL HepG2 Assay for GAL4 (Internal Marker) (AID 2282976). The following applies: HepG2 Attagene TRANS GAL4 internal marker reporter. An outline of the steps:
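In transfected human HepG2 liver cells dosed 24 h, GAL4 reporter mRNA serves as a baseline marker. Detection by RT-PCR with fluorescent capillary electrophoresis, activity fitted upward relative to DMSO.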

Test [8] deals with Glucocorticoid receptor (Homo sapiens) (UniProt P04150). As to the kind of experiment: ATG_GR_TRANS: Attagene TRANS-FACTORIAL HepG2 Assay for human Glucocorticoid Receptor (GR) (AID 2282978).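 Note: activators score as hits since higher reporter transcript over DMSO is fitted.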 To be noted: HepG2 Attagene TRANS GR reporter, mRNA transcription. An outline of the steps: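 Fluorescent capillary-electrophoresis quantitation of reporter mRNA is the readout, taken 24 h after dosing human HepG2 cells carrying transiently transfected GAL4-UAS reporter units activated by chimeric NR-GAL4 fusions; activity scored as induction over DMSO.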

Test [9] can be described thus: ATG_M_06_TRANS: Attagene TRANS-FACTORIAL HepG2 Assay for M06 Transcription Factor (Internal Marker) (AID 2282983). The following applies: HepG2 Attagene TRANS M06 internal marker reporter. An outline of the steps:
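Background-control reporter readout: after 24 h chemical exposure of transiently transfected HepG2 (GAL4-UAS reporter units), mRNA quantified by RT-PCR with fluorescent labeling and capillary electrophoresis. Gain-of-signal fitting against DMSO baseline.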

Test [10] in a line: ATG_M_32_TRANS: Attagene TRANS-FACTORIAL HepG2 Assay for M32 Transcription Factor (Internal Marker) (AID 2282984). To be noted: HepG2 Attagene TRANS M32 internal marker reporter. An outline of the steps: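 Cell-based TRANS-format assay in HepG2: exogenous chimeric GAL4 reporter units transiently expressed, compounds applied 24 h. Reporter mRNA detected by RT-PCR plus capillary electrophoresis; this readout is an internal background marker.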

Test [11] deals with Nuclear receptor subfamily 4 group A member 2 (Homo sapiens) (UniProt P43354). As to the kind of experiment: ATG_NURR1_TRANS: Attagene TRANS-FACTORIAL HepG2 Assay for human Nuclear Receptor Related Protein 1 (NURR1) (AID 2282985). The following applies: HepG2 Attagene TRANS reporter, mRNA readout. An outline of the steps:
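Measures transcriptional activation by an exogenous NR-Gal4 chimera in transfected HepG2 liver cells. After 24 h, reporter RNA is reverse-transcribed, amplified and resolved by capillary electrophoresis; DMSO defines baseline.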

In test [12] the target is Transcriptional activator Myb (Homo sapiens) (UniProt P10242). The experiment in a line: ATG_Myb_CIS: Attagene CIS-FACTORIAL HepG2 Assay for human Myeloblastosis (Myb) Proto-Oncogene Transcription Factor (AID 2282986; active = hit-call score of the fitted dose curve at least 0.9, where 1 is the maximum; inactive = score below 0.9). The following applies: HepG2 Attagene CIS-FACTORIAL Myb reporter transcription; actives raise or lower the signal. An outline of the steps: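 Reporter transcript levels, quantified by fluorescent RT-PCR and capillary electrophoresis, serve as the read-out. Transfected HepG2 cells carrying cis-promoter reporter units are dosed for 24 hours, and curves are fitted bidirectionally against DMSO controls.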

Test [13] concerns the target Nuclear respiratory factor 1 (Homo sapiens) (UniProt Q16656). As to the kind of experiment: ATG_NRF1_CIS: Attagene CIS-FACTORIAL HepG2 Assay for human Nuclear Respiratory Factor 1 (NRF1) Orphan Gene (AID 2282987; active = hit-call score of the fitted dose curve at least 0.9, where 1 is the maximum; inactive = score below 0.9). The following applies: HepG2 NRF1 cis-element reporter, Attagene multiplex; actives raise or lower the signal. An outline of the steps: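 Multiplexed cis-reporter assay, HepG2 cells, 24 h treatment. Total RNA → oligo(dT) RT → PCR with reporter-specific primers → 6-FAM primer extension → HpaI cut → CE. Bidirectional fit vs DMSO.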

The target of test [14] is X-box-binding protein 1 (Homo sapiens) (UniProt P17861). The experiment in a line: ATG_Xbp1_CIS: Attagene CIS-FACTORIAL HepG2 Assay for human X-box Binding Protein 1 (XBP1) (AID 2282972; active = hit-call score of the fitted dose curve at least 0.9, where 1 is the maximum; inactive = score below 0.9). To be noted: HepG2 XBP1 cis-element reporter, Attagene multiplex; actives raise or lower the signal. An outline of the steps: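 Multiplexed cis-reporter readout in transfected HepG2 liver cells. Exposure lasted 24 hours. Activity in either direction was fitted against DMSO as negative control and baseline.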

Test [15] deals with Estrogen-related receptor gamma (Homo sapiens) (UniProt P62508). The experiment in a line: ATG_ERRg_TRANS: Attagene TRANS-FACTORIAL HepG2 Assay for human Estrogen-Related Receptor gamma (ERRg) (AID 2282977).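 Note: hits increase reporter signal over DMSO so potencies reflect activators.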 To be noted: HepG2 Attagene TRANS reporter, ERRg transactivation. An outline of the steps:
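Readout: fluorescent reporter-mRNA fragments resolved by capillary electrophoresis after RT-PCR and HpaI cut. Cells: transiently transfected HepG2 carrying GAL4-UAS reporters driven by exogenous NR-Gal4 chimeras, dosed 24 h. Activity fitted upward relative to DMSO baseline.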

Test [16] concerns the target Bile acid receptor (Homo sapiens) (UniProt Q96RI1). The experiment in a line: ATG_FXR_TRANS: Attagene TRANS-FACTORIAL HepG2 Assay for Farnesoid X Receptor (FXR) (AID 2282979).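 Note: hits raise reporter mRNA above DMSO so AC50 marks FXR activation.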 To be noted: HepG2 Attagene TRANS FXR-GAL4 reporter transcription. An outline of the steps: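 Reporter transcripts from transfected HepG2 cells were measured 24 h after dosing, using RT-PCR with capillary electrophoresis of 6-FAM-labelled fragments. The read-out reflects activity of exogenous FXR-Gal4 chimera on GAL4-UAS units, with induction relative to DMSO.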

For test [17], the target named is Oxysterols receptor LXR-alpha (Homo sapiens) (UniProt Q13133). As to the kind of experiment: ATG_LXRa_TRANS: Attagene TRANS-FACTORIAL HepG2 Assay for human Liver X Receptor alpha (LXRa) (AID 2282980). To be noted: HepG2 Attagene TRANS reporter, LXRa transactivation. An outline of the steps:
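Chemical-induced reporter mRNA measured by RT-PCR with fluorescent labelling and capillary electrophoresis after 24 h dosing of transiently transfected HepG2 cells expressing exogenous NR-Gal4 chimeras; increases scored against DMSO baseline.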

In test [18] the target is Hepatocyte nuclear factor 4-alpha (Homo sapiens) (UniProt P41235). The experiment in a line: ATG_HNF4a_TRANS: Attagene TRANS-FACTORIAL HepG2 Assay for human Hepatocyte Nuclear Factor 4 alpha (HNF4a) (AID 2282982). To be noted: HepG2 HNF4a transactivation reporter, mRNA readout. An outline of the steps:
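Multiplexed reporter assay: transfected HepG2, 24 h exposure, total RNA → oligo(dT) RT → PCR → 6-FAM extension → HpaI digest → CE fluorescence. DMSO = negative control.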

Test [19] concerns the target Oxysterols receptor LXR-beta (Homo sapiens) (UniProt P55055). As to the kind of experiment: ATG_LXRb_TRANS: Attagene TRANS-FACTORIAL HepG2 Assay for human Liver X Receptor beta (LXRb) (AID 2282981). The following applies: HepG2 Attagene TRANS GAL4-LXRb reporter, mRNA. An outline of the steps: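 After 24 h of chemical treatment, transfected HepG2 cells yield total RNA; reporter cDNA is PCR-amplified, FAM-labelled, HpaI-cut and run on capillary electrophoresis. Signal reflects chimeric LXRb-Gal4 activity on GAL4-UAS reporters.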

SMILES strings stand for the structures. Records with an inconclusive call do not appear. Calls of active or inactive are those of the source. Rule for the calls, unless noted: active = hit-call score of the fitted dose curve at least 0.9, where 1 is the maximum; inconclusive = response in the unintended direction; inactive = score below 0.9.

X-box-binding protein 1 (Homo sapiens), sequence (P17861 whole entry, looked up): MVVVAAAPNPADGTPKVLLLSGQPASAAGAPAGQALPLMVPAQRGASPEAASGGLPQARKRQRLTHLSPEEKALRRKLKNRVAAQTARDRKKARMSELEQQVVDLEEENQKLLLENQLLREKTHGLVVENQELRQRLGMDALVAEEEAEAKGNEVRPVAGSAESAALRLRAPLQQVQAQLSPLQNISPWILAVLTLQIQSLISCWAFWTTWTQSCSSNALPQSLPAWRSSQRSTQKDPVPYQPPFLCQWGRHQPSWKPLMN
Steroid hormone receptor ERR1 (Homo sapiens), sequence (P11474 whole entry, looked up, the tested form may be a part): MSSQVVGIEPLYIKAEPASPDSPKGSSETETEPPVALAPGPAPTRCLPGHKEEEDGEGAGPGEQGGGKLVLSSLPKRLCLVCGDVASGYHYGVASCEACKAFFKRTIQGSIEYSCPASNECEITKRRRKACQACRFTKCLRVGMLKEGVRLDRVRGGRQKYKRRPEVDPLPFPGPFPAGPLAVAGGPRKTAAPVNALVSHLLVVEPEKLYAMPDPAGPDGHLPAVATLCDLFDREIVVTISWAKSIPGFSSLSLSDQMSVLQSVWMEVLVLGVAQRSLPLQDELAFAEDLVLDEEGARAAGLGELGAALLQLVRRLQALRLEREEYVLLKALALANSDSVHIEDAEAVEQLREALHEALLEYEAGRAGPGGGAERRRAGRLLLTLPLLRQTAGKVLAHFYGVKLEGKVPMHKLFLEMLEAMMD
Nuclear receptor subfamily 4 group A member 2 (Homo sapiens), sequence (P43354 whole entry, looked up, the tested form may be a part): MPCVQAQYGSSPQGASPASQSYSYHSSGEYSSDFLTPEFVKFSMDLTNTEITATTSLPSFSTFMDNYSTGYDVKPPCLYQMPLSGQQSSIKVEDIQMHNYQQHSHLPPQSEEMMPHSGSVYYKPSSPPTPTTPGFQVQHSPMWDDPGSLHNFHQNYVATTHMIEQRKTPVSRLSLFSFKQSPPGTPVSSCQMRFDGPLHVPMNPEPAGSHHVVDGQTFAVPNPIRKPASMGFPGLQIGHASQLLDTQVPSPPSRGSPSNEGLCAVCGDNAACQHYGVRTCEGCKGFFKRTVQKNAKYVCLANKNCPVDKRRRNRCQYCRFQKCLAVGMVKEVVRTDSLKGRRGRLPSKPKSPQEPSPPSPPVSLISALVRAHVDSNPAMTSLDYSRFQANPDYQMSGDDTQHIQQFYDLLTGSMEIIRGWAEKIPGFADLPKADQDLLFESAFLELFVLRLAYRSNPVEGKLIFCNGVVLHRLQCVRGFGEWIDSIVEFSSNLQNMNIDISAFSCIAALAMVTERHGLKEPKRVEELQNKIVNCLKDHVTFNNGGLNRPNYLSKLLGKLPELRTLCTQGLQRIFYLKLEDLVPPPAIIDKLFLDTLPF
Nuclear respiratory factor 1 (Homo sapiens), sequence (Q16656 whole entry, looked up): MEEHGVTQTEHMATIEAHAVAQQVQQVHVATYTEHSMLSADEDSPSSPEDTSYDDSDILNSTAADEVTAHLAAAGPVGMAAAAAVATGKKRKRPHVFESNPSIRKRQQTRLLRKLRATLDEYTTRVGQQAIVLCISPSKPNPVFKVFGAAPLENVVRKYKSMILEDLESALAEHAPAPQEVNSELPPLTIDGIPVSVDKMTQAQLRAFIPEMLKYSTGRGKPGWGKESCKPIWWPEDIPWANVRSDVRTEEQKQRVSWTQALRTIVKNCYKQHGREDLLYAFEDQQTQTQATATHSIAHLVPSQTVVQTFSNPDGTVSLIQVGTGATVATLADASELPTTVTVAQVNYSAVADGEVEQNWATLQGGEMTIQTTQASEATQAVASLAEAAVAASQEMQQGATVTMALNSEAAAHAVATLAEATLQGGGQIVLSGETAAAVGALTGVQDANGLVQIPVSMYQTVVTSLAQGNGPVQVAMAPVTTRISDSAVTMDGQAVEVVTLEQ
Glucocorticoid receptor (Homo sapiens), sequence (P04150 whole entry, looked up, the tested form may be a part): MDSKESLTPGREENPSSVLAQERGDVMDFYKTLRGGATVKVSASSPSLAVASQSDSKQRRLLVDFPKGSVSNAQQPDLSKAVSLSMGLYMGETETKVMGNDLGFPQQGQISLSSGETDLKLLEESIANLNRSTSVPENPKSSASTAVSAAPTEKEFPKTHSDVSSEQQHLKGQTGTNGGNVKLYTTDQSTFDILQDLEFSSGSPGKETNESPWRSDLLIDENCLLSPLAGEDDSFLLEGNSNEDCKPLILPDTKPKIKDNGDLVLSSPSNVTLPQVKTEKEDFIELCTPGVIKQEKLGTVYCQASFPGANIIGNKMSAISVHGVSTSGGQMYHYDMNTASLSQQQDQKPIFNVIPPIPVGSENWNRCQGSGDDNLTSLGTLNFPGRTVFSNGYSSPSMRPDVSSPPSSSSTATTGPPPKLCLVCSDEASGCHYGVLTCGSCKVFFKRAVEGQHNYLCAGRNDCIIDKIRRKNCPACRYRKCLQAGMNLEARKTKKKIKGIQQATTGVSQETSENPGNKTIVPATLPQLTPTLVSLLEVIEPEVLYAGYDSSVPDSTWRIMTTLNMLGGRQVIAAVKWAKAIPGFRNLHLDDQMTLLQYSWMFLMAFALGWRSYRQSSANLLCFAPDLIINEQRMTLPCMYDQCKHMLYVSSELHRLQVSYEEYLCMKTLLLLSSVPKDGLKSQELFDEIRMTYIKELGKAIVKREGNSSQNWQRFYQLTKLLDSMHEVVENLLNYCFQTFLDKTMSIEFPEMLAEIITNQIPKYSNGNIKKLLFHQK
Nuclear receptor subfamily 1 group I member 3 (Homo sapiens), sequence (Q14994 whole entry, looked up, the tested form may be a part): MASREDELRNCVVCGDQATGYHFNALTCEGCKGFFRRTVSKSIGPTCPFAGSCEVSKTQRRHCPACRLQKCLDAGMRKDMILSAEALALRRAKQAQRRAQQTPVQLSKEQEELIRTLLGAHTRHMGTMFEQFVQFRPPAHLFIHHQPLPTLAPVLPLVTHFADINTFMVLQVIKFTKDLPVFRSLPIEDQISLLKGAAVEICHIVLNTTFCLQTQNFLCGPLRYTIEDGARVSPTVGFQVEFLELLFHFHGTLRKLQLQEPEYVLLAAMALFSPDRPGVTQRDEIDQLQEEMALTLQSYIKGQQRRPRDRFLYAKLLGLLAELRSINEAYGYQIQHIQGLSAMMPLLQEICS
Transcriptional activator Myb (Homo sapiens), sequence (P10242 whole entry, looked up): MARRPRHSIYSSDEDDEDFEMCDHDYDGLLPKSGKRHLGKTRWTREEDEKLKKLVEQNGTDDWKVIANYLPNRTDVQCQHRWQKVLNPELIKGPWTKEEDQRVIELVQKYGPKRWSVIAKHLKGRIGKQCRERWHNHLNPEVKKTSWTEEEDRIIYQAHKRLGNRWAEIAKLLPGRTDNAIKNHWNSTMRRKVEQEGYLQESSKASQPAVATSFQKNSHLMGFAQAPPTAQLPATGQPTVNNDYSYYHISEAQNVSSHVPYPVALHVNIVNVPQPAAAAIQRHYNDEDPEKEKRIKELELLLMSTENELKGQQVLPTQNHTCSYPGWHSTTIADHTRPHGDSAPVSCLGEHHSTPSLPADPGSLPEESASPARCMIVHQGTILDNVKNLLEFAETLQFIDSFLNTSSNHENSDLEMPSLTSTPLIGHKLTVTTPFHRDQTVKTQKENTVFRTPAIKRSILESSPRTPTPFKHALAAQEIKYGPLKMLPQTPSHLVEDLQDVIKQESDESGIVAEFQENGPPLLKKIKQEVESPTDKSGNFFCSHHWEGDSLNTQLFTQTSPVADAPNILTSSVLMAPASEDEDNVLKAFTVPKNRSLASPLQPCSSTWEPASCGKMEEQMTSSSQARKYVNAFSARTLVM
Oxysterols receptor LXR-alpha (Homo sapiens), sequence (Q13133 whole entry, looked up, the tested form may be a part): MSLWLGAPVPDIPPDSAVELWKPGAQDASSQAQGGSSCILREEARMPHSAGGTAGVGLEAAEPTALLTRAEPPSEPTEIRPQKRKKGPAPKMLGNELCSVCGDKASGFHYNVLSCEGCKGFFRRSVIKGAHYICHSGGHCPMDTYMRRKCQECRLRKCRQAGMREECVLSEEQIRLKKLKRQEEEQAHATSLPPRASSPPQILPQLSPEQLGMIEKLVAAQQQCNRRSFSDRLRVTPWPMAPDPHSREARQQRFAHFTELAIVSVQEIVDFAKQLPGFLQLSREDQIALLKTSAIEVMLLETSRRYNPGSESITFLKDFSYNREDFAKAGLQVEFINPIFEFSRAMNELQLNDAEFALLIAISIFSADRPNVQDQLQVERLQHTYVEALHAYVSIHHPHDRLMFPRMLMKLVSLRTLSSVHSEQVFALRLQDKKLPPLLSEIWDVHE
Oxysterols receptor LXR-beta (Homo sapiens), sequence (P55055 whole entry, looked up, the tested form may be a part): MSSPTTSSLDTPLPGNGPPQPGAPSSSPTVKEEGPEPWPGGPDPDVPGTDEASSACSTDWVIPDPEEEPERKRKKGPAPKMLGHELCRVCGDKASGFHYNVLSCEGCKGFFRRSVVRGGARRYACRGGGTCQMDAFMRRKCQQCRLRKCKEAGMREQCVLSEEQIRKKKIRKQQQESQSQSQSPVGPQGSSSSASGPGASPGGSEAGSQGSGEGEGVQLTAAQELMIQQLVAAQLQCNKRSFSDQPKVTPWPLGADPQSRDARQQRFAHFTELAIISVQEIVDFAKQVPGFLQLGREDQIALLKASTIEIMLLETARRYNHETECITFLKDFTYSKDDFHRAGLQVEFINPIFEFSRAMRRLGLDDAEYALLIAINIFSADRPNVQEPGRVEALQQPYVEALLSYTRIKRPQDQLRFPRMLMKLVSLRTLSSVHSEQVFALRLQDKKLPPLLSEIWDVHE
Estrogen-related receptor gamma (Homo sapiens), sequence (P62508 whole entry, looked up, the tested form may be a part): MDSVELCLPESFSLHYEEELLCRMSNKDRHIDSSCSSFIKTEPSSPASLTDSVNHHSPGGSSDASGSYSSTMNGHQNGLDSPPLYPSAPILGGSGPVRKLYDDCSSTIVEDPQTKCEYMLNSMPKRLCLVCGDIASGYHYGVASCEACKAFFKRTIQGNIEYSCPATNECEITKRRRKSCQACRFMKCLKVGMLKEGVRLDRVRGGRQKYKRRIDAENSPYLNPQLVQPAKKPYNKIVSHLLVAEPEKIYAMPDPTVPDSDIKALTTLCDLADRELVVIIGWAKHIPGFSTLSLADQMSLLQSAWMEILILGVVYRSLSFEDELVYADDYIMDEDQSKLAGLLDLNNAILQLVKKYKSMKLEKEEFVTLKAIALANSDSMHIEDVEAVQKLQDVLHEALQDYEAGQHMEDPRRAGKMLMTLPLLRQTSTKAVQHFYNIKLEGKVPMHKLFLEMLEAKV

`COc1ccccc1N=Nc1c(S(=O)(=O)O)cc2cc(S(=O)(=O)O)cc(NC(C)=O)c2c1O`: the result in test [1], in [2], in test [3], in [4], in [5] and in test [6] was inactive. Also, the call in [7], in test [8], in [9], in test [10], in test [11] and in [12] was inactive. Also, the compound was called inactive in test [13].
The AC50 is the concentration at which the activity in the assay is half-maximal. Consider `COC(=O)c1ccc(OC)cc1`, for which the compound was called inactive in test [1], in [2], in [3], in test [4], in test [5] and in test [14]. The outcome in test [15], in test [16], in test [17], in test [18], in [9] and in [10] was inactive. The compound was called inactive in [12] and in test [13]. The AC50 in test [8] was 15.1 µM (active).
`NC1CCCCC1N` (stereo unspecified): the compound was classed as inactive in [1], in [2], in test [3], in [4], in test [5] and in test [14]. Besides, the compound was classed as inactive in test [19], in test [9], in [10], in test [11], in [12] and in test [13].
For the compound `CCC(C)S` (stereo unspecified), the compound was classed as inactive in test [1], in test [2], in [3], in test [4], in test [14] and in test [6]. The compound was classed as inactive in [8], in [19], in test [10], in test [12] and in test [13].
Regarding `c1ccc2cc(Nc3ccc(Nc4ccc5ccccc5c4)cc3)ccc2c1`, the compound was called inactive in [1], in [2], in test [3], in [4], in [5] and in test [14]. The compound was classed as inactive in test [6], in test [7], in test [15], in test [8], in [17] and in test [9]. Further, the outcome in test [11], in test [12] and in [13] was inactive.

The values are drawn from PubChem BioAssay (EPA / NIEHS).
